Screening results: PubChem, National Center for Advancing Translational Sciences (NCATS)
FLuc modulator = qHTS profiling assay for firefly luciferase inhibitor/activator using purifed enzyme and Km concentrations of substrates (counterscreen for miR-21 project); Luciferin 4-monooxygenase (Photinus pyralis), P08659; AID 588342, 2011; Potency, µM (highest dose often 57.5 µM), for the others: top-dose activity change, negative = inhibition, most hits filed as inhibitors; 360,000 tested, 6.9% active; purified FLuc, Km substrates, luminescence inhibition;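 note: plate controls were vehicle for no effect and reference inhibitor for full effect; nearly all actives have a fitted effect of over 55% in size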
Target sequence (P08659 whole entry, looked up): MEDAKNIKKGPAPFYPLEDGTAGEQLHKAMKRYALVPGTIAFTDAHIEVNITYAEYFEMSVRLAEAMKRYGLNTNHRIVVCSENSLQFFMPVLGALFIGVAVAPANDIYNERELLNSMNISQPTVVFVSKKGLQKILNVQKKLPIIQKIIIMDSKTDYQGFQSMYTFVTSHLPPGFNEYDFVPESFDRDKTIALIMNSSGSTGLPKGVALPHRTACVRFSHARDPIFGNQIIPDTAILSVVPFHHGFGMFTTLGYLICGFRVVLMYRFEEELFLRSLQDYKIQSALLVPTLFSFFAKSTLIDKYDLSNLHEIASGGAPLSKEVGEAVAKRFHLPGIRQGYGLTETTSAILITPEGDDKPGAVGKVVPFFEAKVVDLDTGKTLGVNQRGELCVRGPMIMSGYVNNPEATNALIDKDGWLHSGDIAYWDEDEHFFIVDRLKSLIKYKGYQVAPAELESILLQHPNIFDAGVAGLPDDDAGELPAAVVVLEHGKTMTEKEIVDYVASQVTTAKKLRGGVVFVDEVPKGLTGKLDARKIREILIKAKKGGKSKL
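Purified P. pyralis luciferase (10nM final) with 10uM D-luciferin and 10uM ATP (Km levels) in 50mM Tris acetate pH 7.5, 10mM Mg acetate, 0.01% Tween-20, 0.05% BSA; qHTS 6-point titration, ~60 µM downward; luminescence read.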
NPC1 promoter act = qHTS Assay for NPC1 Promoter Activators | Huh7 NPC1 promoter luciferase reporter, 24 h | Potency, µM (doses to about 9.22 µM), inactives show at the highest dose activation, hits mostly activators | 320,000 tested, 2.4% active; note: % of control where 0% means no effect; nearly all actives have a fitted effect of over 60% in size
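Readout is luciferase luminescence, reflecting NPC1 promoter activation in stably transfected Huh7 cells after 24 h compound exposure at 37 °C in reduced-serum medium with 10% FBS.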
ELG1 genotoxic = qHTS screen for small molecules that induce genotoxicity in human embryonic kidney (HEK293T) cells expressing luciferase-tagged ELG1 | Potency, µM (series often up to 46 µM), for the others: at the highest dose activity change, positive = activation, most hits filed as activators | HEK293T ELG1-luciferase reporter, luminescence, 16 h | 330,000 tested, 1.3% active; note: % of control where 0% means no effect; nearly all actives have a fitted effect of over 60% in size
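Reporter readout depends on ELG1 protein level, which increases with genetic stress. After 16 hr compound exposure at 37 °C, luciferase activity was quantified using ONE-Glo.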
ELG1 DNA repair = qHTS screen for small molecules that inhibit ELG1-dependent DNA repair in human embryonic kidney (HEK293T) cells expressing luciferase-tagged ELG1; AID 504467, 2011; 330,000 tested, 2.3% active; Potency, µM (doses to about 46.1 µM), for inactives: at the top dose activity change, negative = inhibition, actives largely listed as inhibitors; HEK293T ELG1-luciferase reporter, luminescence, 16 h; DNA damage induced by 5-fluorouridine; note: % is set by controls: 0 for no effect and ±100 for the full control effect; nearly all actives have a fitted effect of over 55% in size
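5-Fluorouridine DNA damage + compound/DMSO, 2,000 cells/well, 16 h, 37 °C/5% CO2. ONE-Glo, 30 min RT, luminescence. Readout = decrease in reporter signal.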
SMN2 splice up = qHTS Assay for Enhancers of SMN2 Splice Variant Expression; Potency, µM (doses to about 46.1 µM), for inactives: top-dose activity change, positive = activation, actives largely listed as activators; HEK293 SMN2-luciferase splicing reporter, luminescence, 30-36 h; 210,000 tested, 2.8% active; AID 1458, 2008; note: % of control where 0% means no effect; nearly all actives have a fitted effect of over 55% in size
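qHTS luciferase splicing reporter: luminescence rises when SMN2 exon 7 is included in transfected HEK293 cells. Compound exposure lasted 30-36 h at 37C, with 4.5 mM final sodium butyrate as control, followed by a ONE-Glo read.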
Rab9 promoter act = qHTS Assay for Rab9 Promoter Activators | Huh7 Rab9 promoter-luciferase reporter, luminescence, 24 h | 320,000 tested, 2.8% active | Potency, µM (doses to about 9.22 µM), without a hit: at the highest dose activation, negative = inhibition, actives largely listed as activators; note: % of control where 0% means no effect; nearly all actives have a fitted effect of over 60% in size
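Huh7 cells stably carrying Rab9 promoter–luciferase reporter, plated 1500 cells/well, compound added after 2 h and incubated 24 h at 37 °C; luciferase luminescence then read after 10 min with detection reagent.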
* hit, by the source's call; u = inconclusive; x = no result shown; [ ] = another dose, or the depositor's remark. In the library only some 9.3% were active in any assay of this set; here they are far more common. Calls come from the whole dose curve; as a rule, active = well fitted curve in the direction sought with a large enough effect; inconclusive = small, poorly fitted or top-dose-only effect, or another doubt; inactive = no such curve, though single readings can be large; an effect the other way counts as inactive or inconclusive. Potency is the fitted concentration of half-maximal effect.

SMILES | FLuc modulator | NPC1 promoter act | ELG1 genotoxic | ELG1 DNA repair | SMN2 splice up | Rab9 promoter act
Cc1cc(C2=NNC(=NCCc3ccccc3)SC2)c(C)n1-c1c(C)n(C)n(-c2ccccc2)c1=O | -6% | -4% | -5% | -10% | x | 2%
COc1ccc(OC)c(/C=C/C(=O)OCC(=O)N2C(C)CCCC2C)c1 (stereo not given) | x | x | -5% | 21µM* | x | x
O=C1NC[C@H](c2ccccc2)OC(=O)[C@H](Cc2ccc(F)cc2)C/C=C\C[C@@H]1CC(=O)N(CCO)Cc1ccccc1 | x | x | -8% | u | x | x
O=C(Nc1cccnc1)c1cccc(F)c1 | 1% | 1% | 0% | -1% | 12% | 1%
CCCCc1nc(NCC2CCCO2)c(C#N)c2c1COC(C)(C)C2 (stereo not given) | 0% | 0% | -5% | 7.3µM* | -22% | -2%
Cc1c(CCC(=O)N2CCC(C(=O)O)(c3ccccc3)CC2)c(=O)oc2cc3oc4c(c3cc12)CCCC4 | 13µM* | 12% | 9% | 32% | x | 4%
CCOC(=O)CC(=O)CSc1nnc2sc3ccccc3n12 | u | 3% | 4% | u | -10% | 3%
O=S(Cc1ccc(Br)cc1)Cc1nnc(SCc2c(F)cccc2Cl)n1-c1ccccc1 (stereo not given) | 0% | -9% | -7% | 23µM* | -69% | -21%
Oc1ccc(-c2c(-c3ccsc3)sc3ccccc23)cc1 | 0% | 1% | -2% | -11% | x | -4%
CCS(=O)(=O)N1Cc2ccccc2CC1C(=O)Nc1nnc(C2CC2)s1 (stereo not given) | -5% | 0% | -1% | -7% | -7% | 2%
CCSc1ccc(-c2ccc(C)cc2)nn1 | 2.4µM* | 1µM* | u | u | 10µM* | 0.71µM*
Cc1ccc(-c2nc(NCc3ccco3)n(C(=O)c3ccco3)n2)cc1 | 3% | u | u | u | x | 3.5µM*
O=C(CCSc1ccccc1)N1CCOCC1 | 19µM* | 2.8µM* | 8.2µM* | u | 13µM* | 2.8µM*
CCOC(=O)c1c(C=O)c(C)n(Cc2ccc(Cl)cc2)c1C | 0% | -1% | -6% | u | x | -1%
O=C(Nc1nnc(-c2cccnc2)s1)c1cccs1 | 12µM* | u | u | u | x | 29%
COc1ccccc1CN1CC(C(=O)N2CCCCO2)CCC1=O (stereo not given) | u | 26% | u | u | x | u
CCN(CC)CCNC(=O)c1ccc(NC(=O)c2ccc(Cl)c(S(=O)(=O)Nc3ccccc3OC)c2)cc1 | 1% | 1% | -2% | 3% | -7% | -1%
Cc1cc(C(=O)N/N=C/c2cccc([N+](=O)[O-])c2)c(C)n1-c1ccccc1 | 0.95µM* | u | u | u | 10µM* | u
O=C1OC(c2ccc3c(c2)OCO3)=N/C1=C\c1ccc(C(=O)O)cc1 | 0.13µM* | 0% | 0% | -3% | x | -3%
O=C(c1cc(-c2ccc(Cl)cc2)nc2ccccc12)N1CCC1 | u | 0% | -15% | -9% | x | -4%
CCCn1nc(C(=O)Nc2ccc(S(=O)(=O)Nc3nccs3)cc2)c2ccccc2c1=O | -1% | -2% | -1% | -15% | 7.9µM* | -1%
CC1=NN(c2ccccc2)C(=O)/C1=C/N(C)C | -17% | -3% | 0% | 0% | x | -1%
Cc1nc(NC(=O)CSc2ccc(-c3nc4ccccc4[nH]3)cn2)sc1C | -13% | u | u | u | 17% | u
O=C(Nc1nnc(-c2ccc3c(c2)CCCC3)o1)c1ccccc1 | 19µM* | 4% | u | u | -48% | -6%
CC12CC3(C)CC(C)(C1)CC(C(=O)NC(=S)NC(C)(C)C)(C2)C3 | 0% | -2% | 0% | 4% | u | -7%
SMILES | FLuc modulator | NPC1 promoter act | ELG1 genotoxic | ELG1 DNA repair | SMN2 splice up | Rab9 promoter act
Cc1ccc(/C=N/n2c(C)nnc2C)o1 | 1% | -1% | 0% | u | 7% | -5%
CC(C)CC(=O)Nc1cccc(-c2cn3ccsc3n2)c1 | 12µM* | u | u | u | 18µM* | u
COc1ccc(-c2cc(C(F)F)n3ncc(C(=O)Nc4cnn(Cc5ccccc5)c4)c3n2)cc1 | 0% | 0% | 1% | u | x | -4%
CN(C)c1ccc(/C=N/NC(=O)c2cc(-c3ccc4c(c3)OCO4)n[nH]2)cc1 | 12µM* | u | 4% | 27% | x | -6%
Cc1ccc(C)c(Cn2nnc(C(=O)Nc3ccc4c(c3)OCCO4)c2N)c1 | u | u | 4% | u | x | u
COc1ccc(C(=O)NCCCNC(=O)c2cccnc2)cc1OC | 0% | 3% | 3% | 4% | x | 3%
NC(=O)C1CC(=O)N(c2ccc(OCc3c(F)cccc3Cl)cc2)C1 (stereo not given) | -12% | -6% | 0% | -1% | x | 1%
CCCc1ccc(Oc2cc(Cl)nc(N)n2)cc1 | -5% | 4% | 10% | u | -3%[1.84 µM] | u
CC(C)Cn1c(N)c(C(=O)COC(=O)c2ccc3c(c2)OCCO3)c(=O)n(C)c1=O | u | -6% | -6% | 7.1µM* | -74% | -15%
CC(=O)c1ccc(NC(=O)CSc2cn(CC(=O)N(C(C)C)C(C)C)c3ccccc23)cc1 | -14% | x | x | x | x | x
CC(=O)Nc1cccc(OCC(=O)Nc2sccc2C(N)=O)c1 | 8.5µM* | 2.5µM* | u | u | x | 1.1µM*
O=C(Nc1ccc(COc2ccccc2)cc1)Nc1cccc(C(=O)O)c1 | 0.85µM* | u | 11% | u | x | 2.8µM*
CCCC1=NN(c2ccc([N+](=O)[O-])cc2)C(=O)/C1=C/N(C)C | 11µM* | 18% | 13% | u | 28% | 1%
O=C(O)c1ccc(-c2nnc(-c3ccc([N+](=O)[O-])cc3)o2)cc1 | -8% | -1% | -1% | -9% | x | 4%
Cc1cc(NC(=O)COc2ccccc2)n(-c2ccccc2)n1 | 2% | 17% | -8% | 16µM* | -29% | 1%
O=C(CSc1nnc(-c2ccccc2)o1)N1CCCc2ccccc21 | -14% | x | x | x | 3% | x
CCCCCn1ccc(=O)c2c(C(F)(F)F)nccc21 | 2% | -8% | -9% | 5.8µM* | -84% | -11%
COc1ccc(/C=N/Nc2nc(NCc3ccco3)nc(Nc3ccc(OC)cc3)n2)cc1 | u | -2% | -6% | u | -11% | -7%
Cc1nc(-n2nnc3cc(C)c(C)cc32)c2c3c(sc2n1)CCCC3 | -1% | 1% | 0% | -1% | -13% | -3%
